Measured values as given in PubChem BioAssay (Tox21).
Inconclusive results are not listed. Calls of active or inactive are those of the source. Calls follow the shape of the dose curve; as a rule, active = well fitted cell-killing curve with a large enough effect in the repeat runs; inconclusive = weak or mixed curves, or effect the other way; inactive = no such curve, though single readings can be large or run the other way.

Assay: qHTS assay to identify small molecule antagonists of the retinoid-related orphan receptor gamma (ROR-gamma) signaling pathway - cell viability counter screen (AID 1159520); also: nearly all actives have a fitted effect of over 50% in size
Conditions: Tet-on RORgamma CHO cells viability, ATP luminescence, 16 h; series mostly up to 92.4 µM; activity, negative = cytotoxicity: at the top concentration
Source text: U.S. Tox21 Program National Center for Advancing Translational Sciences [NCATS] NIH Chemical Genomics Center [NCGC] U.S. Environmental Protection Agency [EPA] National Institutes of Environmental Health Sciences [NIEHS] National Toxicology Program [NTP] U.S. Food and Drug Administration [FDA] Tox21 Assay Overview: Nuclear steroid hormone receptors are involved in many biological processes including inflammatory responses, cell proliferation, and apoptosis. Environmental factors or compounds disrupting these nuclear receptor pathways and gene expression may promote susceptibility to immunotoxicants and autoimmune diseases. One important group of these expression factors are the retinoid-related orphan receptors. To assess compounds that may interfere with the retinoid-related orphan receptor gamma (ROR-gamma) transcription factor, a cell-based luciferase assay was used. The CHO cell-based assay utilizes a TET-inducible ROR expression factor and ROR response element-LUC reporter gene. Reporter gene activity was induced using Doxycycline Hyclate and measured after 16 hr incubation. Tet-on ROR gamma CHO cells were used to screen against the Tox21 10K compound library for cytotoxicity by measuring the viability of the cells based on the quantitation of the ATP.
Tox21 Assay Protocol Summary: Tet-on ROR gamma CHO cells were dispensed at 1,000 cells in 4 uL of culture medium per well into white wall/solid bottom 1536-well plates using a Multidrop Combi (Thermo Scientific, Waltham, MA) dispenser. Following incubation at 37 C and 5% CO2 for 4 hr, 23 nL of compounds dissolved in DMSO, positive controls or DMSO only were transferred by a Pintool station (Kalypsys, San Diego, CA) and after 2 hr incubation at 37 C, one ul of 1 uM (final concentration) of Doxycycline Hyclate was added to all the wells by using a Flying Reagent Dispenser (FRD) (Aurora Discovery, San Diego, CA). After 16 hr incubation at 37 C and 5% CO2, 5 uL of CellTiter-Glo reagent (Promega Corporation, Madison, WI) was added to each assay plate using FRD. After 30 min incubation at room temperature, luminescence was quantified on a ViewLux plate reader (Perkin Elmer, Waltham, MA).
% is scaled to controls: 0 for no effect and ±100 for the full control effect.

Q: With `C=C(C)C(=O)NCCCN(C)C` as the compound, how does the “activity, negative = cytotoxicity” value read?
A: Its value is -1.13% (inactive).

Q: For `NCCN1CCNC1=O`, which “activity, negative = cytotoxicity” value is on record?
A: The value was -0.712% (inactive).

Q: With `O=C1OC(=O)c2cc([N+](=O)[O-])ccc21` as the compound, how does the “activity, negative = cytotoxicity” value read?
A: Its value is -10.3% (inactive).

Q: Which “activity, negative = cytotoxicity” value does the source give for `C(=C(c1ccccc1)c1ccccc1)c1ccccc1` here?
A: Its value is -19.6% (inactive).

Q: For `COC(=O)C1=C(C)NC(C)=C(C(=O)OCC(C)=O)C1c1ccccc1[N+](=O)[O-]` (stereo not given), which “activity, negative = cytotoxicity” value is on record?
A: Its value is -2% [at 42.5 µM] (inactive).

Q: With `Oc1cc(O)c2c(c1)O[C@H](c1ccc(O)c(O)c1)[C@H](O)C2` as the compound, how does the “activity, negative = cytotoxicity” value read?
A: The value was 2.21% [at 42.5 µM] (inactive).

Q: With `Cc1onc(-c2ccccc2)c1-c1ccc(S(N)(=O)=O)cc1` as the compound, how does the “activity, negative = cytotoxicity” value read?
A: The value was 0.878% [at 42.5 µM] (inactive).

Q: For `c1ccc(CCCc2ccccn2)cc1`, which “activity, negative = cytotoxicity” value is on record?
A: Its value is 1% (inactive).

Q: With `OCC(CO)(CO)COCC(CO)(CO)CO` as the compound, how does the “activity, negative = cytotoxicity” value read?
A: Its value is 3.14% (inactive).

Q: With `COc1ccc(NC(C)=O)cc1` as the compound, how does the “activity, negative = cytotoxicity” value read?
A: The value was -0.594% (inactive).

Q: Which “activity, negative = cytotoxicity” value does the source give for `NCCNC(=O)c1ccc(Cl)cn1` here?
A: Its value is 7.39% [at 42.5 µM] (inactive).

Q: Which “activity, negative = cytotoxicity” value does the source give for `CO` here?
A: The value was 0.299% (inactive).

Q: With `CC(=O)c1ccc(C)cc1` as the compound, how does the “activity, negative = cytotoxicity” value read?
A: The value was 0.0751% (inactive).

Q: For `C1=C\CC/C=C\CC/C=C\CC/1`, which “activity, negative = cytotoxicity” value is on record?
A: The value was 2.82% (inactive).

Q: Which “activity, negative = cytotoxicity” value does the source give for `CC1=CC(=O)CCC1` here?
A: The value was 0.805% (inactive).

Q: For `CC12CCC(CC1=O)C2(C)C` (stereo not given), which “activity, negative = cytotoxicity” value is on record?
A: Its value is 0.0313% (inactive).

Q: For `CCCC(C)C(=O)O` (stereo not given), which “activity, negative = cytotoxicity” value is on record?
A: The value was -15.1% (inactive).

Q: Which “activity, negative = cytotoxicity” value does the source give for `CC1=CC(C)C(C=O)C(C)C1` (stereo not given) here?
A: The value was 0% (inactive).

Q: For `O=C(O)c1ccccc1S`, which “activity, negative = cytotoxicity” value is on record?
A: Its value is 0.693% [at 42.5 µM] (inactive).

Q: Which “activity, negative = cytotoxicity” value does the source give for `CCC(C)OC(=O)N1CCCCC1CCO` (stereo not given) here?
A: The value was 11.9% (inactive).

Q: Which “activity, negative = cytotoxicity” value does the source give for `NC(=O)CCCCC1CCSS1` (stereo not given) here?
A: Its value is 0.119% [at 42.5 µM] (inactive).

Q: With `CN(C)C(=O)Nc1ccccc1` as the compound, how does the “activity, negative = cytotoxicity” value read?
A: Its value is 9.56% (inactive).

Q: For `C=CCSCC1Nc2cc(Cl)c(S(N)(=O)=O)cc2S(=O)(=O)N1` (stereo not given), which “activity, negative = cytotoxicity” value is on record?
A: Its value is -4.66% [at 42.5 µM] (inactive).

Q: For `C=CCn1c(=O)n([C@@H]2O[C@H](CO)[C@@H](O)[C@H]2O)c2nc(N)[nH]c(=O)c21`, which “activity, negative = cytotoxicity” value is on record?
A: Its value is 1.08% [at 42.5 µM] (inactive).

Q: For `C[C@H](O)C(=O)Nc1c(I)c(C(=O)NC(CO)CO)c(I)c(C(=O)NC(CO)CO)c1I`, which “activity, negative = cytotoxicity” value is on record?
A: The value was 3.2% [at 42.5 µM] (inactive).

Q: With `N#CCc1ccccc1[N+](=O)[O-]` as the compound, how does the “activity, negative = cytotoxicity” value read?
A: Its value is -3.24% (inactive).

Q: For `CCN1CCCC1CNC(=O)c1cc(S(N)(=O)=O)ccc1OC` (stereo not given), which “activity, negative = cytotoxicity” value is on record?
A: The value was -12.9% (inactive).

Q: Which “activity, negative = cytotoxicity” value does the source give for `NC(=O)c1c(Cl)cccc1Cl` here?
A: Its value is -0.0972% (inactive).

Q: With `C=C(C)C(=O)OCCCCCCCCCCCCCCCCCC` as the compound, how does the activity, negative = cytotoxicity read?
A: Its activity, negative = cytotoxicity is -0.822% [at 19 µM] (inactive).

Q: For `CC1=CCC2C(C1)C2(C)C` (stereo not given), which “activity, negative = cytotoxicity” value is on record?
A: Its value is 4.98% (inactive).

Q: With `CC1(C)OC(=O)Nc2ccc(Br)cc21` as the compound, how does the “activity, negative = cytotoxicity” value read?
A: Its value is -0.118% [at 42.5 µM] (inactive).

Q: Which “activity, negative = cytotoxicity” value does the source give for `NC(=O)Nc1nc2ccccc2[nH]1` here?
A: The value was 4.4% (inactive).

Q: With `CC(C)(O)c1ccccc1` as the compound, how does the “activity, negative = cytotoxicity” value read?
A: The value was 0.143% (inactive).

Q: Which “activity, negative = cytotoxicity” value does the source give for `Oc1ccc2c(c1)OC[C@@H](N1CCC(O)(c3ccc(F)cc3)CC1)[C@H]2O` here?
A: The value was 0.788% [at 42.5 µM] (inactive).

Q: With `CCN(CC)S(=O)(=O)c1ccc(C(=O)O)cc1` as the compound, how does the “activity, negative = cytotoxicity” value read?
A: The value was 0.845% [at 42.5 µM] (inactive).

Q: Which “activity, negative = cytotoxicity” value does the source give for `C=C[Si](OC)(OC)OC` here?
A: Its value is 3.04% (inactive).

Q: Which “activity, negative = cytotoxicity” value does the source give for `C[C@H]1O[C@@H](n2cc(F)c(=O)[nH]c2=O)[C@H](O)[C@@H]1O` here?
A: Its value is 4.42% [at 42.5 µM] (inactive).

Q: With `N#CCN(CC#N)CCN(CC#N)CC#N` as the compound, how does the “activity, negative = cytotoxicity” value read?
A: Its value is 2.96% (inactive).

Q: With `NS(=O)(=O)c1cc2c(cc1C(F)(F)F)NC(Cc1ccccc1)NS2(=O)=O` (stereo not given) as the compound, how does the “activity, negative = cytotoxicity” value read?
A: Its value is 0.445% [at 42.5 µM] (inactive).

Q: Which “activity, negative = cytotoxicity” value does the source give for `CCCCNc1ccccc1` here?
A: Its value is 5.97% (inactive).
